The list is not random: actives were taken first. Their share in the collection is about 6.1%.
HepG2 tox: qHTS for Inhibitors of TGF-b: Cytotox Counterscreen; HepG2 CAGA-GFP viability, ATP luminescence, 18 h; Potency, µM (doses to about 46.1 µM), most hits filed as cytotoxic; 410,000 tested, 0.76% active; AID 588856, 2011
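CellTiter-Glo luminescence gave cytotoxicity after 18 hours at 37 degrees C. The cells were HepG2 CAGA-GFP in 1% FBS DMEM, stimulated with 500 pg/mL TGF-beta after compound addition. %Activity was normalised to no-cell wells (complete cell-killing) and DMSO (no toxicity), and curves were fitted and classified.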
ATXN2 expr inh: Primary qHTS for Inhibitors of ATXN expression. HEK-293 ATXN2-luciferase reporter, luminescence, 24 h. Potency, µM (highest dose often 57 µM), actives largely listed as inhibitors. 360,000 tested, 0.72% active; also: nearly all actives have a fitted effect of over 55% in size
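ATXN2-luciferase reporter cells (luciferase flanked by upstream and downstream ATXN2 gene portions) were treated 24 h at 37 °C with compounds at up to 57 uM. SteadyGlo luminescence gave expression; GF-AFC fluorescence gave viability.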
ATXN viability: Viability Counterscreen for Primary qHTS for Inhibitors of ATXN expression; S2 cells (HEK-293 line with an ATXN2-luciferase reporter) viability, CellTiter-Fluor protease fluorescence, 24 h; Potency, µM (highest dose often 56.7 µM), actives largely listed as cytotoxic; 400,000 tested, 0.49% active; also: nearly all actives have a fitted effect of over 40% in size
TGFb inhibitor: qHTS for Inhibitors of TGF-b; HepG2 CAGA-GFP TGF-b/SMAD3 reporter, GFP fluorescence, 18 h; TGF-beta stimulated, 500 pg/mL final; Potency, µM (top dose mostly 46.1 µM), usual class: inhibitors; 410,000 tested, 1.2% active; also: nearly all actives have a fitted effect of over 65% in size
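Inhibition of TGF-beta-driven CAGA-GFP reporter expression in HEPG2 cells is measured by cellular GFP fluorescence after 18 h stimulation with 500 pg/mL recombinant TGF-beta in 1% FBS medium at 37 degrees C.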
RORg inh: qHTS for inhibitors of ROR gamma transcriptional activity; Potency, µM (doses to about 53.6 µM), hits mostly inhibitors; 310,000 tested, 5.4% active; Drosophila S2 Gal4-RORgamma UAS-luciferase reporter, 20 h; also: nearly all actives have a fitted effect of over 60% in size
Target sequence (P51450 whole entry, looked up, the tested form may be a part): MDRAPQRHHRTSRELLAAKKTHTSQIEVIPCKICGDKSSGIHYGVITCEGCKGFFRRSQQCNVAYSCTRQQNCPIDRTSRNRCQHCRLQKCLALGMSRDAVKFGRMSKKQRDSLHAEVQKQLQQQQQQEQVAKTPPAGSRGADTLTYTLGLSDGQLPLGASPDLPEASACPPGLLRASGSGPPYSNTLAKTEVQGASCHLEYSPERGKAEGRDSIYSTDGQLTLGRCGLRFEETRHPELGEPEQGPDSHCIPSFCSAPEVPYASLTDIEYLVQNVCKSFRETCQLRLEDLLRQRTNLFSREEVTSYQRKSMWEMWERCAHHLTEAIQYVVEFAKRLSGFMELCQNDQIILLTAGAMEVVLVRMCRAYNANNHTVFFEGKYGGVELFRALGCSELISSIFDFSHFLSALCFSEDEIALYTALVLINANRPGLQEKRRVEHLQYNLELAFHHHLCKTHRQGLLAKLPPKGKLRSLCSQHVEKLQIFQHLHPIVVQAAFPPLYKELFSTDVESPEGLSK
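Stably transfected Drosophila Schneider cells are the test system, with ROR gamma fused to Gal4 and luciferase under UAS control; luminescence is read after 20 hr of 700 uM copper sulfate induction at ambient temperature.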
VP16 counter: VP16 counterscreen qHTS for inhibitors of ROR gamma transcriptional activity. Drosophila S2 Gal4-VP16 UAS-luciferase, luminescence, 20 h. Potency, µM (top dose mostly 53.6 µM), usual class: inhibitors. 310,000 tested, 3.5% active;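 also: Gal4-VP16 expression switched on by copper sulfate through the metallothionein promoter; nearly all actives have a fitted effect of over 50% in size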
Large screens that a line does not name were inactive. Calls follow the shape of the dose curve; as a rule, active = well fitted curve in the direction sought with a large enough effect; inconclusive = small, poorly fitted or top-dose-only effect, or another doubt; inactive = no such curve, though single readings can be large; an effect the other way counts as inactive or inconclusive.

O=C(C=C=Nc1ccccc1)C(=O)N=C=Cc1ccccc1	ATXN2 expr inh inconclusive, ATXN viability 28µM, TGFb inhibitor inconclusive, RORg inh 4µM, VP16 counter 7.1µM
CCN(Cc1ccc2c(c1)OCO2)C(=O)/C=C/c1cccc(Br)c1	none
COc1cc(=O)n2c(c1C(=O)NCc1ccco1)CCN(Cc1cccc(C)n1)CC2	none (no result: HepG2 tox, ATXN2 expr inh, TGFb inhibitor, RORg inh, VP16 counter)
Fc1ccc(-c2nc(-c3c[nH]c4ccccc34)cs2)cc1	none (no result: ATXN2 expr inh, ATXN viability, RORg inh, VP16 counter)
COc1ccc(NC2=C(c3ccccc3)C(=O)c3ccccc32)cc1Cl	none (no result: RORg inh, VP16 counter)
Cc1ccc(NC(=O)C2CCN(S(=O)(=O)c3ccc4c(c3)CCCC(=O)N4)CC2)c(Cl)c1	ATXN viability inconclusive (no result: RORg inh, VP16 counter)
Cn1nc(C(C)(C)C)cc1C(=O)NCc1ccc2c(c1)OCO2	ATXN2 expr inh inconclusive, VP16 counter 1µM
N#C/C(=C(\O)c1cc(Cl)sc1Cl)c1nc2ccccc2[nH]1	TGFb inhibitor inconclusive, RORg inh 2.51µM, VP16 counter inconclusive
Cc1ccc(CC(=O)Nc2nc3c(s2)CCCC3)cc1	none
c1cnc2cc3c(cc2n1)[C@@H]1CNC[C@H]3C1	none (no result: HepG2 tox, ATXN2 expr inh, TGFb inhibitor, RORg inh, VP16 counter)
COc1ccccc1NC(=O)c1cc2ccc(O)cc2o/c1=N\O	RORg inh 0.89µM, VP16 counter 2.2µM
Cc1nn(Cc2ccc(F)cc2)c2sc(C(=O)Nc3nccs3)cc12	RORg inh 11µM, VP16 counter inconclusive
CCOC(=O)c1c(C)sc2c1N(C(=O)CCl)c1cc(Cl)ccc1S2	ATXN2 expr inh inconclusive, ATXN viability 18µM, TGFb inhibitor inconclusive
Cc1oc(-c2ccccc2Cl)nc1CS(=O)CC(=O)NCc1ccc(Cl)cc1 (centres undefined)	TGFb inhibitor 8.91µM
Cc1ccc(NC(=O)c2ccc(OC(=S)N3CCOCC3)cc2)cc1	ATXN viability inconclusive
COc1ccccc1CNS(=O)(=O)c1ccc2c(c1)CC(C)N2C(C)=O (centres undefined)	none (no result: RORg inh, VP16 counter)
C/C(=N/NC(=O)CNC(=O)c1ccccc1)c1ccc(C)cc1	none
CCN(CC)CCNC(=O)C(=O)NCC(c1cccnc1)N1CCN(c2ccc(F)cc2)CC1 (centres undefined)	none (no result: RORg inh, VP16 counter)
Cc1ccc(C(C)C)c(OCc2ccc(C(=O)N/N=C/c3cccc(O)c3O)cc2)c1	ATXN2 expr inh 3µM, TGFb inhibitor inconclusive, RORg inh 1µM, VP16 counter 2.5µM
Cc1ccc(C)c(Cn2c3ccccc3c3cnn(CC(=O)NCc4ccccc4)c(=O)c32)c1	none (no result: RORg inh, VP16 counter)
c1ccc(-c2nc3nc4ccccc4nc3n2Cc2ccco2)cc1	VP16 counter 20µM
COC(=O)c1cnn(-c2ccccc2)c1/C=N/NC(=S)Nc1ccc(Cl)cc1	ATXN viability inconclusive, RORg inh 0.447µM, VP16 counter 2µM
CCOc1ccc(-c2cccc(NS(=O)(=O)c3ccccc3C(F)(F)F)c2)nn1	none (no result: RORg inh, VP16 counter)
Cc1ccc(NC(=O)CCCCCN2C(=O)c3ccccc3C2=O)nc1	ATXN2 expr inh inconclusive, VP16 counter inconclusive
CC1CN(c2ccc([N+](=O)[O-])c(NCCOc3ccc(Cl)cc3)c2)CC(C)N1 (centres undefined)	HepG2 tox 14µM, TGFb inhibitor inconclusive, RORg inh inconclusive, VP16 counter 18µM (no result: ATXN2 expr inh, ATXN viability)
CN1CCN(c2ccc(NC(=S)NC(=O)c3cccc4c(Cl)cccc34)cc2)CC1	RORg inh inconclusive
CC(=O)N1CCC(N(Cc2ccc(C)o2)C(=O)Nc2ccc(C)cc2)CC1	none (no result: RORg inh, VP16 counter)
O=C(NNc1nc2c(F)cc(F)cc2s1)C1=COCCO1	RORg inh 8.91µM
CC(C)c1ccccc1NC(=S)NC(C)c1ccccc1 (centres undefined)	TGFb inhibitor inconclusive, RORg inh inconclusive, VP16 counter inconclusive
COc1cccc(NC(=O)C/C(C)=N/NC(=O)c2ccccc2Cl)c1	RORg inh inconclusive (no result: ATXN2 expr inh)
COc1cc(/C=N\NC(=O)CC(=O)NCCc2ccccc2)ccc1O	none
CCCSc1nc(-c2ccc(OC)cc2)cc(-c2ccccc2OC)c1C#N	TGFb inhibitor inconclusive (no result: RORg inh, VP16 counter)
CC(C)(C)OC(=O)N1CCC(c2c(C(=O)NCCN3CCC(Cc4ccccc4)CC3)cnn2-c2ccccc2)CC1	none (no result: ATXN2 expr inh, ATXN viability, RORg inh, VP16 counter)
COc1cc(OC)cc(C(=O)Oc2ccc(/C=N/Nc3nc4ccccc4s3)cc2OC)c1	RORg inh 10µM
COc1ccc(/C=N/Nc2nncc3ccccc23)cc1	ATXN2 expr inh inconclusive
Cc1ccc(-n2c(-c3cc(C)n(C)n3)n[nH]c2=S)cc1	RORg inh 11µM
Cc1cc(-c2ccccc2)nc(N/N=C/c2ccco2)n1	RORg inh 8.91µM, VP16 counter inconclusive
CCOC(=O)C(=O)Nc1cc(C)nn1-c1nc2ccccc2[nH]1	none
N/C(=N\c1nc2ccccc2o1)NC(=O)c1ccc(F)cc1	RORg inh 2.5µM, VP16 counter 5.6µM
O=C(Nc1ccccc1Cl)c1ccc2c(=O)n3c(nc2c1)CCC3	ATXN viability inconclusive (no result: RORg inh, VP16 counter)
CCCn1c(=O)c(C(=O)NCc2ccccn2)c(O)c2ccccc21	RORg inh 10µM, VP16 counter inconclusive
O=[N+]([O-])c1ccccc1-c1cc(-c2cc(Cl)ccc2O)n[nH]1	ATXN viability inconclusive, TGFb inhibitor inconclusive, RORg inh 16µM, VP16 counter inconclusive
COc1ccc(CCNC(=O)CSCc2nc(-c3ccc(OC)c(OC)c3)oc2C)cc1OC	none (no result: ATXN2 expr inh, ATXN viability, RORg inh, VP16 counter)
Cc1[nH]c2ccccc2c1C(=O)COC(=O)c1c(-c2c(F)cccc2Cl)noc1C	ATXN2 expr inh inconclusive, ATXN viability inconclusive, TGFb inhibitor 12.6µM
O=C(CSc1nc(-c2ccccc2)[nH]c1-c1ccc(F)cc1)NC1CCCC1	TGFb inhibitor inconclusive (no result: ATXN2 expr inh, ATXN viability, RORg inh, VP16 counter)
N/C(=N\OC(=O)c1ccc(Cl)cc1)c1ccn[nH]1	RORg inh 14.1µM, VP16 counter inconclusive
COc1cc(=O)n2c(c1C(=O)N(C)Cc1nccs1)CCN(Cc1cc3ccccc3s1)CC2	none (no result: HepG2 tox, ATXN2 expr inh, TGFb inhibitor, RORg inh, VP16 counter)
S=C(NCCc1ccccc1)NN=C1CCCCCC1	none
C/C(=C\c1ccco1)CN1CCOc2ccc(C(C)(O)COc3ccccc3)cc2C1 (centres undefined)	none (no result: HepG2 tox, ATXN2 expr inh, TGFb inhibitor, RORg inh, VP16 counter)
O=S(=O)(c1ccccc1)c1nc(-c2ccco2)oc1NCc1cccnc1	HepG2 tox 11µM
Cc1ccn2c(-c3csc(NCc4ccccc4)n3)c(C)nc2c1	ATXN2 expr inh inconclusive, ATXN viability inconclusive, TGFb inhibitor inconclusive, RORg inh 14.1µM, VP16 counter inconclusive
CCN(CC)CCCCNc1ncc2cc(-c3cc(OC)cc(OC)c3)c(NC(=O)NC(C)(C)C)nc2n1	HepG2 tox 14.1µM, ATXN2 expr inh inconclusive, ATXN viability 8.91µM, TGFb inhibitor inconclusive, VP16 counter inconclusive
